Screens deposited in PubChem BioAssay by National Center for Advancing Translational Sciences (NCATS).
In the library only some 5.6% were active in any assay of this set; here they are far more common.
Six1-Eya2 blk: Six1/Eya2 interaction inhibition; Q15475+O00167; AlphaScreen GST-Six1/His-Eya2 binding, biochemical; active compounds read low; activity change, % (no concentration beside the values); 360,000 compounds, 0.56% hits; AID 651725; in the data active means activity change below about -65%; inconclusive means mostly about -30% to -63%
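Homogeneous AlphaScreen proximity assay pairing GST-Six1 with His-tagged Eya2 (added as 5X mix: 250 nM and 500 nM) in 50 mM Tris pH 8.0, 300 mM NaCl, 1 mM TCEP. Glutathione donor and nickel acceptor beads; 1 h, 37 °C, dark.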
Gal4-VP16 FLuc: inhibits Gal4-VP16 luciferase reporter, ROR gamma counter-screen. Drosophila S2 Gal4-VP16 UAS-luciferase, luminescence, 20 h. 310,000 compounds, 3.5% hits. AID 2546. Potency, µM (top dose mostly 53.6 µM), for inactives: at the highest dose activity, negative = inhibition, actives largely listed as inhibitors;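 further: Gal4-VP16 expression switched on by copper sulfate through the metallothionein promoter; potency means the concentration at half of the fitted maximal effect; nearly all actives have a fitted effect of over 50% in size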
CtBP-E1A blk: blocks the CtBP interaction with E1A | 340,000 compounds, 0.49% hits | activity change, % (test concentration not listed) | AlphaScreen GST-E1A/His-CtBP binding, 1536-well; active compounds read low | AID 651724; in the data active means activity change below about -65%; inconclusive means mostly about -30% to -63%
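Protein mix (5X: 125 nM each GST-E1A, His-CtBP) was incubated with pinned compound 2 h at 37 deg C in dark, in 50 mM Tris pH 8.0 buffer with 300 mM NaCl. Glutathione donor and nickel acceptor beads followed; AlphaScreen signal read after 1 h.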
PKM2 act: PKM2 (human) enzyme activation; 260,000 compounds, 0.34% hits; AID 1631; purified PKM2, Kinase-Glo ATP luminescence, activation; response scale: 0% is enzyme alone, no compound; Potency, µM (highest dose often 57.5 µM), for inactives: at the top dose activation, usual class: activators; further: potency means the concentration at half of the fitted maximal effect; nearly all actives have a fitted effect of over 55% in size
Target sequence (P14618 whole entry, looked up): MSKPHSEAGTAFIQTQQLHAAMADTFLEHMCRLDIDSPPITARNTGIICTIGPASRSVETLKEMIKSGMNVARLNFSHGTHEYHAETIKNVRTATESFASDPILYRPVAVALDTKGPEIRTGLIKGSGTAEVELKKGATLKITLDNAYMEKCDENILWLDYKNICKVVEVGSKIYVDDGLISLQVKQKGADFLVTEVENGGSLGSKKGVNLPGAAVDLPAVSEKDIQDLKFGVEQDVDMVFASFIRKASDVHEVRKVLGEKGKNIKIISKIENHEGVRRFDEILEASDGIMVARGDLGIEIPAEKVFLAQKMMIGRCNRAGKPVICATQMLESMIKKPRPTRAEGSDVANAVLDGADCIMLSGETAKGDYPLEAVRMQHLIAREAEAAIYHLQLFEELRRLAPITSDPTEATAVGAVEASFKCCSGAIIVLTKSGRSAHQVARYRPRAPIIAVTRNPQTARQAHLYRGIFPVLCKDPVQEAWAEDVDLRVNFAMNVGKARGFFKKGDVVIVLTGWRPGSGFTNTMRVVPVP
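Purified hPK-M2 (>95% pure) converted ADP (0.1 mM final) to ATP with 0.5 mM PEP in 50 mM imidazole pH7.2, KCl, MgCl2, Tween 20, BSA; 1 h at room temperature. ATP detected by Kinase-Glo luminescence.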
RORg inh: ROR gamma (mouse) transcription inhibition | Drosophila S2 Gal4-RORgamma UAS-luciferase reporter, 20 h | Potency, µM (titrated, usually from 53.6 µM), for the others: top-dose activity change, negative = inhibition, usual class: inhibitors | 310,000 compounds, 5.4% hits; further: potency means the concentration at half of the fitted maximal effect; nearly all actives have a fitted effect of over 60% in size
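Using a luciferase readout, inhibitors were identified by reduced reporter activity in Drosophila cells coexpressing a copper-inducible Gal4–ROR gamma fusion and UAS-driven Photinus luciferase, incubated 20 hr after 700 uM copper sulfate.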
Numbers without * were called inactive; [ ] = dose if it differs, or a comment. Unless noted, the call rests on the fitted dose curve; in most records, active means well fitted curve in the direction sought with a large enough effect; inconclusive means small, poorly fitted or top-dose-only effect, or another doubt; inactive means no such curve, though single readings can be large; an effect the other way counts as inactive or inconclusive. On the % scale 0 is the no-effect control and ±100 the full control effect.

Screening CC(c1ccccc1)n1c(-c2ccc(Cl)cc2)n[nH]c1=S (stereo not drawn) returned Six1-Eya2 blk -4, Gal4-VP16 FLuc 6.3µM*, CtBP-E1A blk 2, PKM2 act 0%[11.5 µM] and RORg inh 5.6µM*.
Screening O=C1CCCCCN1Cc1nnc(SCc2nc3ccccc3s2)n1-c1ccccn1 returned Six1-Eya2 blk 5, Gal4-VP16 FLuc 7.1µM*, CtBP-E1A blk -1, PKM2 act 9% and RORg inh 2.5µM*.
For CCOC(=O)[C@@H]1[C@H]2COc3cc(OC)ccc3[C@@H]2N2C(=O)N(c3cccc(F)c3)C(=O)[C@@]12C the results were Six1-Eya2 blk 11, Gal4-VP16 FLuc 0%, CtBP-E1A blk 23, PKM2 act 0% and RORg inh 10µM*.
For COC(=O)C(C)Sc1ccc2nnc(-c3ccc(F)cc3)n2n1 (stereo not drawn) the results were Six1-Eya2 blk 1, Gal4-VP16 FLuc 6%, CtBP-E1A blk 0, PKM2 act -4% and RORg inh -39%.
Screening Cc1cc(/C=N/n2cnnc2)c(C)n1-c1ccc(OCc2ccc(Cl)cc2Cl)cc1 returned Six1-Eya2 blk -25, Gal4-VP16 FLuc 11µM*, CtBP-E1A blk -17, PKM2 act -2% and RORg inh 0%.
C=CC1=C(C(=O)O)N2C(=O)[C@@H](NC(=O)/C(=N\O)c3csc(N)n3)[C@H]2SC1 (stereo in doubt) was read as Six1-Eya2 blk -90* and CtBP-E1A blk -85*.
`COCCCNC(=O)CNC(=S)N(Cc1ccccc1)Cc1cccnc1` gave Six1-Eya2 blk -4, Gal4-VP16 FLuc 10%, CtBP-E1A blk 6, PKM2 act 0% and RORg inh 8%.
Screening Clc1ccc(-c2noc3c2-c2nc(Cc4cccc5ccccc45)sc2CC3)cc1 returned Six1-Eya2 blk 1 and CtBP-E1A blk -6.
For COc1ccc(C2NC(=S)NC3=C2CCc2cc(OC)ccc23)cc1 (stereo not drawn) the results were Six1-Eya2 blk -11, Gal4-VP16 FLuc inconclusive, CtBP-E1A blk -12, PKM2 act 12% and RORg inh 0.56µM*.
Screening COc1cc(/C=N/NC(=S)NC2CC3CC2C2C=CCC32)ccc1O (stereo not drawn) returned Six1-Eya2 blk -12, Gal4-VP16 FLuc 4.5µM*, CtBP-E1A blk -12, PKM2 act -5% and RORg inh 1.6µM*.
Screening O=C(O)c1csc(N/N=C/c2ccc(Br)cc2)n1 returned Six1-Eya2 blk -11, Gal4-VP16 FLuc 5µM*, CtBP-E1A blk -12, PKM2 act 9% and RORg inh 2.5µM*.
For Cc1cc(C(N)=O)c2ccccc2n1 the results were Six1-Eya2 blk 5, Gal4-VP16 FLuc -7%, CtBP-E1A blk 10, PKM2 act -1% and RORg inh -5%.
CN(CC(=O)NC(=O)NCc1ccco1)Cc1nc2ccccc2c(=O)[nH]1 was read as Six1-Eya2 blk -14, Gal4-VP16 FLuc 3.5µM*, CtBP-E1A blk -15, PKM2 act 1% and RORg inh 1µM*.
`COC(=O)c1ccc(NC(=O)CCS(=O)(=O)c2ccc3c(c2)NC(=O)C(C)S3)cc1` (stereo not drawn) gave Six1-Eya2 blk -1, Gal4-VP16 FLuc 7.1µM*, CtBP-E1A blk -8 and RORg inh -39%.
For Clc1ccccc1Cn1c(/C=C/c2ccco2)nc2ccccc21 the results were Six1-Eya2 blk 2, Gal4-VP16 FLuc inconclusive, CtBP-E1A blk 17, PKM2 act 0% and RORg inh 11µM*.
`Cc1ccc(C(=O)Nc2ncc(C)s2)o1` gave Six1-Eya2 blk -1, Gal4-VP16 FLuc -7%, CtBP-E1A blk 0, PKM2 act -49% and RORg inh inconclusive.
CCc1nnc(NC(=O)CSc2nnc(CNC(=O)c3ccc(OC)c(OC)c3)o2)s1 was read as Six1-Eya2 blk -20, Gal4-VP16 FLuc -23%, PKM2 act 2% and RORg inh -37%.
COC(=O)c1ccc(CNS(=O)(=O)c2ccc3ccccc3c2)cc1 was read as Six1-Eya2 blk -10, Gal4-VP16 FLuc 5%, CtBP-E1A blk 0, PKM2 act 1% and RORg inh 10%.
`O=c1c(-c2ccccc2)nc2cnc(N3CCOCC3)nc2n1Cc1ccc(F)cc1` gave Gal4-VP16 FLuc 6% and RORg inh 1%.
`FC(F)(F)c1ccc(/C=N/n2c(C3CCCCC3)n[nH]c2=S)cc1` gave Six1-Eya2 blk -19, Gal4-VP16 FLuc 10µM* and RORg inh -39%.
O=C(O)C1CC(CCCP(=O)(O)O)CCN1 (stereo not drawn) was read as Gal4-VP16 FLuc 14% and RORg inh 8%.
`CSc1nnc(-c2cc3c(s2)-c2ccccc2CC3)o1` gave Six1-Eya2 blk 64, Gal4-VP16 FLuc -30%, CtBP-E1A blk 37, PKM2 act -1% and RORg inh 1.3µM*.
`O=C1CCC([N+](=O)[O-])C(c2ccc(-c3ccccc3)cc2)N1` (stereo not drawn) gave Six1-Eya2 blk 4 and CtBP-E1A blk 8.
`COc1cccc(C2(C)NC(=O)N(CC(=O)c3cc(C)n(C4CC4)c3C)C2=O)c1` (stereo not drawn) gave Six1-Eya2 blk -10 and CtBP-E1A blk 3.
Screening O=C(Nc1nccs1)c1cc(Cl)nc2ccccc12 returned Six1-Eya2 blk -19, Gal4-VP16 FLuc inconclusive, CtBP-E1A blk -5, PKM2 act -3% and RORg inh 18µM*.
Screening O=C(Nn1cnnc1)c1ccccc1Cl returned Six1-Eya2 blk 3, Gal4-VP16 FLuc -3%, CtBP-E1A blk 2 and RORg inh -33%.
For N#CC(C#N)=Cc1ccc(-c2ccc(S(=O)(=O)N=C(N)N)cc2)o1 the results were Six1-Eya2 blk -18, Gal4-VP16 FLuc -13%, CtBP-E1A blk -10, PKM2 act 18µM* and RORg inh 8%.
CC(=O)N1CCC2(CC1)C/C(=N\NC(=S)Nc1ccccc1C)c1cc(O)ccc1O2 was read as Six1-Eya2 blk -8, Gal4-VP16 FLuc inconclusive, CtBP-E1A blk -11, PKM2 act 0% and RORg inh inconclusive.
Screening Cc1ccccc1CSc1nnc2ccc(-c3ccncc3)nn12 returned Six1-Eya2 blk -3, Gal4-VP16 FLuc -3%, CtBP-E1A blk -1, PKM2 act -1% and RORg inh -11%.
For O=C(NCC1CCCO1)c1nn2c(C(F)(F)F)cc(-c3cccs3)nc2c1Cl (stereo not drawn) the results were Six1-Eya2 blk -10, Gal4-VP16 FLuc 3%, CtBP-E1A blk 19, PKM2 act -7% and RORg inh -15%.
Screening Cc1cccc2cc(/C=N/NC(=O)c3ccccc3O)c(Cl)nc12 returned Six1-Eya2 blk -3, Gal4-VP16 FLuc inconclusive, CtBP-E1A blk -2, PKM2 act 0% and RORg inh 10µM*.
